Assay results taken from PubChem BioAssay AID651903 (Broad Institute, 2012).
About 1,100 (5%) of roughly 22,000 compounds were called active. Shown is part of a subset that was picked to be rich in actives. Values without a mark were called inactive. Cut-off read from the data, not from the text of the source: active = activity score above about 55%; inconclusive = no clear call, values can overlap the other calls; inactive = below that.

Experiment: inhibitors of intracellular Trypanosoma cruzi, primary screen, cell-based, plate reader, single point, set 2 (AID 651903);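 note: parasites and compound incubated about four days before reading; 0% = median of neutral control wells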
Conditions: intracellular Trypanosoma cruzi in host cells, at 5.01 µM, stronger effect = higher value

| SMILES | activity score (inhibition) |
| --- | --- |
| C[C@@H]1CN([C@@H](C)CO)C(=O)Cc2cc(NC(=O)C3CC3)ccc2O[C@@H]1CN(C)S(C)(=O)=O | -20.7% |
| C[C@H]1CN([C@@H](C)CO)C(=O)Cc2cc(NC(=O)C3CC3)ccc2O[C@@H]1CN(C)C(=O)NC1CCCCC1 | -11% |
| C[C@@H]1CN([C@H](C)CO)C(=O)c2cc(NC(=O)Nc3ccccc3)ccc2O[C@H]1CN(C)Cc1ccc(Cl)c(Cl)c1 | -34% |
| C[C@H]1CN([C@@H](C)CO)C(=O)CCCn2nncc2CO[C@@H]1CN(C)S(=O)(=O)c1ccccc1C#N | -9.5% |
| C[C@@H]1CN([C@H](C)CO)C(=O)c2cc(NC(=O)c3ccncc3)ccc2O[C@H]1CN(C)Cc1ccc(Oc2ccccc2)cc1 | 85.4% (active) |
| C[C@H](CO)N1C[C@H](C)[C@H](CN(C)C)Oc2ncc(/C=C/c3ccccc3)cc2C1=O | 71.7% (active) |
| C[C@H](CO)N1C[C@H](C)[C@H](CN(C)S(=O)(=O)c2ccc(F)cc2)Oc2ncc(-c3ccc(F)cc3)cc2C1=O | 30.4% |
| C[C@@H]1CN([C@H](C)CO)C(=O)c2cccc(NC(=O)Nc3ccc(F)cc3)c2O[C@@H]1CN(C)C(=O)Nc1ccc(C(F)(F)F)cc1 | -4.83% |
| Cc1noc(C)c1NC(=O)Nc1ccc2c(c1)C(=O)N([C@H](C)CO)C[C@H](C)[C@@H](CN(C)S(=O)(=O)c1cn(C)cn1)O2 | -7.25% |
| CC(C)NC(=O)N(C)C[C@@H]1OCCCC[C@@H](C)Oc2ccc(NC(=O)Nc3ccccc3)cc2C(=O)N([C@H](C)CO)C[C@@H]1C | -24.2% |
| C[C@H]1CN([C@@H](C)CO)C(=O)Cc2cc(NC(=O)CCCN(C)C)ccc2O[C@@H]1CN(C)Cc1ccc(-c2ccccc2)cc1 | -19.2% |
| CC(C)NC(=O)N(C)C[C@@H]1Oc2c(NC(=O)c3nc4ccccc4s3)cccc2C(=O)N([C@H](C)CO)C[C@H]1C | 47.9% |
| C[C@@H]1CN([C@@H](C)CO)C(=O)Cc2cc(NC(=O)Cc3ccccc3)ccc2O[C@@H]1CN(C)Cc1ccc2c(c1)OCO2 | 32.2% |
| COc1ccc(CN(C)C[C@@H]2Oc3ccc(NC(=O)c4ccncc4)cc3CC(=O)N([C@H](C)CO)C[C@H]2C)cc1 | -3.55% |
| Cc1ccc(S(=O)(=O)N(C)C[C@@H]2Oc3ncc(-c4cc5ccccc5o4)cc3C(=O)N([C@H](C)CO)C[C@@H]2C)cc1 | 76.5% (active) |
| C[C@H](CO)N1C[C@H](C)[C@H](CN(C)Cc2ccc(C(F)(F)F)cc2)Oc2ccc(N(C)C)cc2CC1=O | 50.9% |
| C[C@@H]1CN([C@H](C)CO)C(=O)c2cc(NC(=O)Nc3ccc4c(c3)OCO4)ccc2O[C@@H]1CN(C)Cc1ccc(C(F)(F)F)cc1 | 2.66% |
| C[C@H]1CN([C@@H](C)CO)C(=O)Cc2cc(NC(=O)Nc3ccc4c(c3)OCO4)ccc2O[C@H]1CN(C)Cc1ccc(C(=O)Nc2ccccc2N)cc1 | 62.8% (active) |
| COc1ccc(NC(=O)N(C)C[C@@H]2Oc3ncc(-c4cccc(OC)c4)cc3C(=O)N([C@H](C)CO)C[C@@H]2C)cc1 | 16.6% |

| SMILES | activity score (inhibition) |
| --- | --- |
| C[C@H]1CN([C@@H](C)CO)C(=O)Cc2cc(NS(=O)(=O)c3ccc(Cl)cc3)ccc2O[C@H]1CN(C)S(C)(=O)=O | -19.4% |
| COc1ccc(S(=O)(=O)Nc2ccc3c(c2)C(=O)N([C@H](C)CO)C[C@@H](C)[C@@H](CN(C)Cc2ccccc2)O3)cc1 | -14.1% |
| Cc1ccc(S(=O)(=O)Nc2cccc3c2O[C@H](CN(C)CC2CCCCC2)[C@H](C)CN([C@H](C)CO)C3=O)cc1 | 2.35% |
| C[C@@H]1CN([C@@H](C)CO)C(=O)Cc2cc(NC(=O)C3CCCCC3)ccc2O[C@@H]1CN(C)Cc1ccc(-c2ccccc2)cc1 | 43.3% |
| C[C@H](CO)N1C[C@H](C)[C@H](CN(C)Cc2ccncc2)Oc2ccc(NC(=O)Cc3cn(C)c4ccccc34)cc2CC1=O | 4.58% |
| COc1ccc(S(=O)(=O)Nc2ccc3c(c2)C(=O)N([C@@H](C)CO)C[C@@H](C)[C@@H](CN(C)S(C)(=O)=O)O3)cc1 | -8.35% |
| C[C@@H]1CN([C@@H](C)CO)C(=O)c2cccc(NC(=O)Nc3ccc(F)cc3)c2O[C@@H]1CN(C)C(=O)Nc1ccccc1 | -2.37% |
| C[C@@H]1CN([C@H](C)CO)C(=O)c2cccc(NS(=O)(=O)c3ccc(F)cc3)c2O[C@@H]1CN(C)C(=O)Nc1ccc(C(F)(F)F)cc1 | 65.8% (active) |
| C[C@@H]1CCCCO[C@@H](CN(C)S(=O)(=O)c2cccs2)[C@@H](C)CN([C@H](C)CO)C(=O)c2cc(NC(=O)Nc3ccc(F)cc3)ccc2O1 | 21.5% |
| COc1ccc(S(=O)(=O)Nc2ccc3c(c2)C(=O)N([C@H](C)CO)C[C@H](C)[C@H](CN(C)Cc2ccc(C(F)(F)F)cc2)O3)cc1 | 24.5% |
| C[C@H](CO)N1C[C@H](C)[C@H](CN(C)Cc2ccncc2)Oc2ccc(NS(=O)(=O)c3ccc(F)cc3)cc2CC1=O | -4.01% |
| C[C@H]1CN([C@@H](C)CO)C(=O)c2cccc(NS(C)(=O)=O)c2O[C@@H]1CN(C)C(=O)Nc1ccc(F)cc1 | -4.72% |
| C[C@@H]1CN([C@H](C)CO)C(=O)c2cccc(NC(=O)C3CC3)c2O[C@@H]1CN(C)C(=O)Nc1ccccc1 | -22.6% |
| C[C@@H]1CCCCO[C@@H](CN(C)C(=O)Nc2ccccc2)[C@@H](C)CN([C@H](C)CO)C(=O)c2cc(NC(=O)Nc3ccc(F)cc3)ccc2O1 | 7.86% |
| C[C@H]1CN([C@@H](C)CO)C(=O)Cc2cc(NC(=O)Cc3cn(C)c4ccccc34)ccc2O[C@@H]1CN(C)Cc1ccc(C(F)(F)F)cc1 | 65.6% (active) |
| C[C@H]1CN([C@@H](C)CO)C(=O)c2cc(NC(=O)c3ccncc3)ccc2O[C@H]1CN(C)Cc1ccc(C(=O)Nc2ccccc2N)cc1 | 37.7% |
| C[C@@H]1CN([C@@H](C)CO)C(=O)Cc2cc(NC(=O)C3CCCCC3)ccc2O[C@@H]1CN(C)CC1CCCCC1 | -4.58% |
| C[C@H]1CN([C@@H](C)CO)C(=O)c2cccc(NC(=O)c3cnccn3)c2O[C@@H]1CN(C)Cc1ccc(Oc2ccccc2)cc1 | 38.8% |
